# Assay results taken from PubChem BioAssay AID623911 (Vanderbilt High Throughput Screening Facility, 2012).
# Among all 2,100 compounds or so, about 770 (37%) were called active. This is one part of the list. A number with no mark means an inactive call.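 How the source made its calls: active means by-eye trace score of 1 for enhancers or -1 for inhibitors, so actives lie on both sides (some results past the limit were not filed as active); inactive means score 0, or 3 fluorescent, or 4 baseline rise.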
# Molecular target: G protein-activated inward rectifier potassium channel 2 (Homo sapiens) + G protein-activated inward rectifier potassium channel 1 (Homo sapiens) (UniProt P48051+P48549)
# Experiment: GIRK1/2 thallium flux modulators, retest, confirmation, cell-based, HEK293 rmGlu8/hGIRK1/2, FluoZin-2 (AID 623911)
# Details: HEK293 rmGlu8/hGIRK1/2, thallium flux FluoZin-2; actives lie on both sides; glutamate co-added at its EC20 level
# Sequence of G protein-activated inward rectifier potassium channel 2 (Homo sapiens) + G protein-activated inward rectifier potassium channel 1 (Homo sapiens) (P48051 whole entry, looked up): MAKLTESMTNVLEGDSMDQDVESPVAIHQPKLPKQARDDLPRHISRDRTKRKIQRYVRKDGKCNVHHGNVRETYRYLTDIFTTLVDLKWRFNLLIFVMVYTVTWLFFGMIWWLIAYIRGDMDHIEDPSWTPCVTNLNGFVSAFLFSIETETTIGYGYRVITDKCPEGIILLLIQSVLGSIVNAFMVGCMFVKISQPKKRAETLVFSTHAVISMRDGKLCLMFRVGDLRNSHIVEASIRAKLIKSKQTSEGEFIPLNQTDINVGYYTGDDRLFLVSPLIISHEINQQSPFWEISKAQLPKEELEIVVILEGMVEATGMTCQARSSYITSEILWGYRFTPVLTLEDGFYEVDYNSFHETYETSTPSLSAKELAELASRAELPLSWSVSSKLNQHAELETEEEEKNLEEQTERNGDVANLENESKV
# Sequence of G protein-activated inward rectifier potassium channel 2 (Homo sapiens) + G protein-activated inward rectifier potassium channel 1 (Homo sapiens) (P48549 whole entry, looked up): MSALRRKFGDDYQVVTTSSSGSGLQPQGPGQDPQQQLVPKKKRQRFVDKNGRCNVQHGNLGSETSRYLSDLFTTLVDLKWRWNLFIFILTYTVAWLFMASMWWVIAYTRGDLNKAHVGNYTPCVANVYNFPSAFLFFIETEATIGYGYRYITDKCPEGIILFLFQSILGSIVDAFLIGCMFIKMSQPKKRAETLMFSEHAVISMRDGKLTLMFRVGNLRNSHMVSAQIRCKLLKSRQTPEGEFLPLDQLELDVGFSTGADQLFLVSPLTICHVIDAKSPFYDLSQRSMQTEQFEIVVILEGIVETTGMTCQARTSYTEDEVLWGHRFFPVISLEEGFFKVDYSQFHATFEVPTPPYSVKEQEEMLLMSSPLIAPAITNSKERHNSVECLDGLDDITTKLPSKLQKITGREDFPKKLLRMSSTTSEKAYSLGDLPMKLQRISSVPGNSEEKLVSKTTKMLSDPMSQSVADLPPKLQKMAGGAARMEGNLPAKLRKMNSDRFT
row,SMILES,manual score
1,Cc1cc(C)n(CC(=O)O)n1,0
2,Fc1cccc2sc(Nc3nnc(-c4ccco4)o3)nc12,1 (active)
3,Cc1sc2nc(C(C)C)nc(SCC(=O)NCc3ccco3)c2c1C,1 (active)
4,CC12CCC(C(=O)N3CCCc4ccccc43)(CC1=O)C2(C)C (configuration not stated),0
5,CNC(=S)N/N=C1\C(=O)c2cccc3cccc1c23,1 (active)
6,Cc1c(C(=O)N2CCc3ccccc32)oc2c1C(=O)CC(C)(C)C2,0
7,COc1ccc2c(-c3ccccc3)cc(SCC(=O)N(C)C3CCS(=O)(=O)C3)nc2c1 (configuration not stated),0
8,COc1cccc2sc(Nc3nnc(-c4cccs4)o3)nc12,1 (active)
9,CCNC(=S)N/N=C1\C(=O)c2cccc3cccc1c23,1 (active)
10,COc1cccc(NC(=O)CC2COc3ccccc3O2)c1 (configuration not stated),1 (active)
11,NS(=O)(=O)c1ccc(S(=O)(=O)N2CCCC2)cc1,0
12,CC(/C=N/NC(=O)c1c(Br)cnn1C)=C\c1ccccc1,0.5
13,O=C(CCc1ccccc1)NNC(=S)NC(=O)c1ccc(Cl)cc1,1 (active)
14,CCOC(=O)N1CCN(C(=O)CSc2nc3c(c(=O)n2-c2ccccc2OC)SCC3)CC1,0
15,O=C(NC(=S)Nc1nc2c(ccc3ccccc32)s1)c1cccs1,0.5
16,O=C(NNc1ccccc1Br)C(=O)n1ccc2ccccc21,0
17,NC(=O)SCC(=O)Nc1ccc(Cl)cc1,1 (active)
18,Cc1ccc2nc(-c3ccc(O)cc3)c(Nc3ccc4c(c3)OCCO4)n2c1,-1 (active)
19,Cc1ccc(-c2cn(-c3ccccc3)c(SCC(=O)NC3CCS(=O)(=O)C3)n2)cc1C (configuration not stated),0
20,Cc1ccc2oc(-c3cccc(NC(=S)NC(=O)c4cccs4)c3)nc2c1,0
21,Clc1cccc(CSc2nnc(-c3ccccn3)n2Cc2ccco2)c1,0
22,CCOC(=O)Cc1csc(NC(=S)NC(=O)c2ccccc2Br)n1,1 (active)
23,O=C(Cc1csc(Nc2nc(=S)[nH]c3ccccc23)n1)NCc1cccc(Cl)c1,1 (active)

row,SMILES,manual score
1,COc1cccc(-c2nnc(Nc3nc4c(F)cccc4s3)o2)c1,1 (active)
2,O=C(NC(=S)Nc1ccccc1Cl)c1csnn1,1 (active)
3,Cc1cccc(C(=O)NC(=S)Nc2ccccc2C(F)(F)F)c1,0
4,Cc1ccc(N2CC(C(=O)Oc3cccc(N4C(=O)CCC4=O)c3)CC2=O)cc1 (configuration not stated),0
5,CCCC(=O)Nc1ccccc1N1CCN(C(=O)c2ccccc2)CC1,-0.5
6,Cc1ccccc1Nc1nc2nonc2nc1N1CCOCC1,0
7,Cc1[nH]n2c(=O)cc(C(C)(C)C)nc2c1-c1ccccc1,1 (active)
8,CCc1ccc2c(c1)c(N=NC1=NC(=O)CS1)c(O)n2CC,1 (active)
9,CCOc1[nH]n(-c2ccc(Cl)cc2)c(=O)c1C=Nc1ccc(Cl)cc1,0
10,CCc1ccc(C(=O)OCC(=O)Nc2cccc(S(=O)(=O)NC3=NCCCCC3)c2)cc1,1 (active)
11,CN(C)CCNC(=O)c1ccc2c(c1)N(Cc1ccc(F)cc1)CCS2,-1 (active)
12,CCCCNc1c2c3c(cccc3n(C)c1=O)C(=O)c1ccccc1-2,3
13,COC(=O)c1ccc(C(=O)OC)c(NC(=O)CSc2nc(-c3ccco3)cc(C(F)(F)F)n2)c1,-0.5
14,Cc1ccccc1C(=O)Nc1nc(=S)ss1,0
15,COc1ccc(-c2c(S(=O)(=O)c3ccccc3)cnn2-c2ccccc2)cc1,-1 (active)
16,O=C(c1cc(-c2ccccc2)on1)N1CCCC1,0
17,O=C(Nc1nnc(-c2ccc(Cl)cc2)o1)C1=COCCO1,0
18,Cc1cccc(NC(=S)NC(=O)CCc2ccccc2)c1,0
19,Cn1cccc1CNC1CCCC1,0
20,COC(=O)c1cc(NC(=O)c2ccoc2C)cc(C(=O)OC)c1,0
21,O=C1CC(C(F)(F)C(F)(F)C(F)(F)F)=Nc2ccccc2N1,0
22,Cc1cccc(-n2c(-c3csc(C(C)C)c3)n[nH]c2=S)c1,0
23,COc1cc(OC)cc(C(=O)NC(=S)NCCc2ccccc2)c1,0

row,SMILES,manual score
1,CN=c1scc(-c2cccs2)n1/N=C/c1ccc(O)c(O)c1O,0
2,COc1cc(OC)cc(C(=O)NC(=S)N2CCN(c3ccc(C(F)(F)F)cc3[N+](=O)[O-])CC2)c1,1 (active)
3,N#CC1(Cc2ccc([N+](=O)[O-])cc2)c2ccccc2C=CN1C(=O)c1ccccc1 (configuration not stated),0
4,c1ccc2c(N3CCCCCC3)nc(-c3ccncc3)nc2c1,-1 (active)
5,COc1ccc(CCNC(=O)CSc2nnc(-c3ccc(F)cc3)c3ccccc23)cc1OC,-1 (active)
6,Cc1oc(-c2cccc(Cl)c2)nc1CN1CCCC(C(=O)NCc2ccco2)C1 (configuration not stated),-1 (active)
7,CCn1c(=S)[nH]c2nc3c(cc2c1=O)CCCC3,1 (active)
8,CN(C1CCCCC1)S(=O)(=O)c1ccc(NC(=S)NC(=O)c2cccs2)cc1,0
9,COc1ccc(OC)c(C2C(C(=O)c3cc4ccccc4o3)=C(O)C(=O)N2c2cc(C)on2)c1 (configuration not stated),0
10,FC(F)(F)c1cccc(NC(=S)NCc2ccccc2)c1,1 (active)
11,O=S(=O)(Nc1cc(Cl)ccc1N1CCCCC1)c1cccs1,-1 (active)
12,Cn1nc(C(F)(F)F)c2cc(NC(=O)OCc3ccc(F)cc3)sc21,0
13,Cc1ccc(C2C3=C(NCCN=C3c3ccccc3)C(=O)N2c2ccccc2)cc1 (configuration not stated),-1 (active)
14,C=CCNC(=S)NNC(=O)COc1ccc(Cl)cc1Cl,0
15,O=C(CCc1nc(-c2ccccc2F)no1)NCCN1CCN(Cc2ccccc2)CC1,0
16,O=C(Oc1ccccc1)c1cccc(COC(=O)c2cnccn2)c1,0
17,O=C1NC(=S)SC1=C1CCCCCC1,1 (active)
18,COc1ccc(C(=S)Nc2ccc(N(C)C)cc2)cc1,0
19,CC(c1ccccc1)n1c(SCC(=O)N2CC(=O)Nc3ccccc32)nc2ccccc2c1=O (configuration not stated),0
20,COc1ccc(OC)c(S(=O)(=O)N(C)CC(=O)N2CCN(c3ccccc3F)CC2)c1,0
21,CC(c1ccco1)N(C(=O)c1ccccc1NS(=O)(=O)c1cc([N+](=O)[O-])ccc1Cl)c1ccccn1 (configuration not stated),0
22,CCOc1ccc(NC(=O)NC23CC4CC(CC(C4)C2)C3)cc1,1 (active)
23,Cc1ccc(NC(=O)COn2nnc3ccc(S(=O)(=O)N(C)C)cc32)cc1F,0

row,SMILES,manual score
1,O=C(NC(=S)NCc1ccc(-c2nc3ccccc3s2)cc1)c1ccco1,0
2,COc1ccc(N2CCCn3c2nc2c3c(=O)n(Cc3ccccc3F)c(=O)n2C)c(OC)c1,-1 (active)
3,O=C1Nc2ccccc2C12OCC1(CO2)COC2(OC1)C(=O)Nc1ccccc12 (configuration not stated),0
4,O=C(NC(=S)Nc1ccccc1N1CCCCC1)c1ccco1,0
5,Cc1cccc(NC(=S)NC(=O)c2cccs2)n1,1 (active)
6,Oc1cccc(NC(=S)Nc2ccc(SC(F)F)cc2)c1,1 (active)
7,COc1ccccc1/C=C/C=N\N1CCN(Cc2ccccc2Cl)CC1,0
8,CCOc1ccc(C(C)=O)cc1N1C(=O)C2C(C1=O)C1C=CC2C12CC2 (configuration not stated),0
9,CCN(CC)CCCN1C(=O)c2oc3ccccc3c(=O)c2C1c1cccs1 (configuration not stated),1 (active)
10,Cc1cccn2c(=O)c3cc(C#N)c(=NC(=O)c4cccnc4)n(CC4CCCO4)c3nc12 (configuration not stated),3
11,CC(C)c1ccc(-n2cccc2/C=C2/C(=N)N3C=CSC3=NC2=O)cc1,0
12,FC(F)Oc1ccccc1NC(=S)Nc1cccc(Cl)c1Cl,1 (active)
13,C/C(N)=C(/C#N)C(=O)CSc1nc2cc(Cl)ccc2c(=O)n1-c1ccc(C)cc1,0
14,CCOC(=O)C1=C(C)NC(=O)NC1c1ccc(Br)o1 (configuration not stated),0
15,CN=C1c2c(-c3ccccc3)c3cc(OC)ccc3n2CCN1C,-1 (active)
16,CN(C)S(=O)(=O)c1cccc(NC(=O)COc2cccc(C#N)c2)c1,0
17,COc1ccc(C2CC(c3ccc(Cl)c(Cl)c3)Nc3nc(N)nn32)cc1 (configuration not stated),1 (active)
18,Cc1ccc(C)c(NC(=S)NNC(=O)c2cc3c(s2)CCC(C)C3)c1 (configuration not stated),1 (active)
19,Cc1cc(NC(=O)c2c(F)cccc2Cl)n(-c2nc3ccccc3[nH]2)n1,0
20,Cc1ccccc1/C=c1\s/c(=C\C(=O)C(C)(C)C)[nH]c1=O,0
21,Cn1c(SCC(=O)N2c3ccccc3CCc3ccccc32)nnc1-c1ccc(O)cc1,0
22,COc1ccccc1/C=C/C(=O)NC(=S)N(C)C1CCCCC1,1 (active)
23,CC1CC2=C(CC1/C=N/NC(N)=S)C(C)(C)CCC2 (configuration not stated),0

row,SMILES,manual score
1,Cc1cc(NC(=O)CSc2nc3ccsc3c(=O)n2NC(=O)c2ccccc2)no1,0
2,COc1ccc(-c2nnc(Nc3nc4c(OC)cccc4s3)o2)cc1,1 (active)
3,COc1ccc(S(=O)(=O)NCCCCCC(=O)NCCCN2CCOCC2)cc1,0
4,Cc1cc(C)n(-c2nnc(C)n2/N=C/c2ccccc2OCc2ccccc2Cl)n1,-1 (active)
5,CC(=O)c1c(C)[nH]c(C(=O)CSc2ncnc3sc(-c4ccccc4)cc23)c1C,1 (active)
6,COC(=O)c1ccc(NC(=S)NC(=O)c2c(Cl)cnn2C)cc1,1 (active)
7,O=C(NCCCn1ccnc1)Nc1ccc(Cl)c(Cl)c1,0
8,CCOC(=O)c1cc(NC(=O)SCC(=O)O)c(C)nc1C,0
9,CCOC(=O)C(CC)n1cnc2c(nnn2-c2ccc(OC)cc2)c1=O (configuration not stated),0
10,CCOc1ccc(N2C(=O)c3ccccc3C2O)cc1 (configuration not stated),0
11,Cc1oncc1C(=S)Nc1ccccc1,0
12,Cc1ccc(CNC(=O)Cc2csc(Nc3nc(=S)[nH]c4ccccc34)n2)cc1,0.5
13,CCNS(=O)(=O)c1cc(S(C)(=O)=O)ccc1Cl,0
14,CCCCCNC(=O)c1ccc2c(=O)[nH]c3c(C(=O)NCC4CCCO4)sc(=S)n3c2c1 (configuration not stated),0
15,CCOc1ccc(-n2c(Cc3cc(=O)[nH]c(=O)[nH]3)nnc2SC(C)C(=O)OC)cc1 (configuration not stated),0
16,Clc1cccc(-c2ccc(/C=N/n3cnnc3)o2)c1Cl,0
17,Cc1cccc(NC(=S)N2CCC(C(=O)c3ccc(F)cc3)CC2)c1C,0
18,CCOC(=O)c1cc2n(c1N)-c1ccccc1C2=O,3
19,CCOC(=O)Cn1c(=N)n(CCOc2cccc(C)c2)c2ccccc21,-1 (active)
20,CC(C)OC(=O)CC12CN3CN(C1)CC(CC(=O)OC(C)C)(C3)C2=O,0
